Assay results published in PubChem BioAssay AID651813 (National Center for Advancing Translational Sciences (NCATS), 2012).
Hit rate of the full screen: of about 2,100 compounds, about 1,100 (52%) were called active. Roughly 27% stayed inconclusive and do not appear here. The call rests on the fitted dose curve; in most records, active means well fitted inhibition curve with a large enough effect; inconclusive means small, poorly fitted or top-dose-only effect; inactive means no such curve, though single readings can be large or run the other way. The set was probably picked from earlier hits. This is one part of the list.

Target: DNA dC->dU-editing enzyme APOBEC-3G (Homo sapiens) (UniProt Q9HC16)
Sequence (Q9HC16 whole entry, looked up): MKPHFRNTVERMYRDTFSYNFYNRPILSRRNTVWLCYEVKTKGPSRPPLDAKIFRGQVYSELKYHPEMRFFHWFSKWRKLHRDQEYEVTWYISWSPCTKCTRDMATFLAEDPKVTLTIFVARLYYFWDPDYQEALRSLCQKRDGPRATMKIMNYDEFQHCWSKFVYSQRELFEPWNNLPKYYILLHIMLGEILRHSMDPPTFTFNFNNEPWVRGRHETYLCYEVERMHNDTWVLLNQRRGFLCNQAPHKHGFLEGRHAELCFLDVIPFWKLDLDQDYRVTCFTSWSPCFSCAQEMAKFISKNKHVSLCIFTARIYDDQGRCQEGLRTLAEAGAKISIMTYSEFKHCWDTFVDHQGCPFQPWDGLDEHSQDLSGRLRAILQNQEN
Assay: qHTS for inhibitors of Vif-A3G interactions: Cherry picks counterscreen;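 further: hits raise yellow fluorescence by blocking Vif-driven A3G-eYFP degradation; nearly all actives have a fitted effect of over 70% in size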;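 on max response: max response given as percent of control signal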
Details: HeLa A3G-eYFP + Vif (tagged APOBEC3G with the HIV-1 protein that degrades it), eYFP fluorescence, 24 h
Text: The recent discovery and characterization of host restriction factors, which provide a potent defense to invading retroviruses, has provided new targets for antiviral drug development. APOBEC3G (A3G) and APOBEC3F (A3F) are potent cytidine deaminases that block HIV-1 replication; HIV-1 expresses the Vif protein, which counteracts A3G and A3F by binding to them and inducing their proteasomal degradation. The Vif-A3G and Vif-A3F interactions provide two potential targets for development of small molecules which can interfere with the ability of Vif to degrade A3G or A3F. […] To identify inhibitors that can interfere with Vif mediated degradation of A3G and A3F, we have developed Hela cell lines that stably express A3G or A3F tagged with eYFP at the C-terminal end (A3G-eYFP or A3F-eYFP, respectively) and Vif. In the absence of an inhibitor, Vif induces degradation of A3G-eYFP and A3F-eYFP, and the cells are not fluorescent. In the presence of an inhibitor, it is expected that Vif will be unable to degrade A3G-eYFP and/or A3F-eYFP, resulting in an increase in yellow fluorescence. In this counterscreen assay, Vif A3G was screened against the cherry picks ordered from the MLSMR. NIH Chemical Genomics Center [NCGC] NIH Molecular Libraries Probe Centers Network [MLPCN] MLPCN Grant: MH093245 Assay Submitter (PI): Vinay Pathak, National Cancer Institute
A3G-Vif cells were harvested from T225 flask and resuspended in phenol free OPTI-MEM medium with 5% FBS. Then 5 uL of 140,000 cells/mL resuspended cells was dispensed into each well of low base Aurora COC 1,536-well plates (black walled, clear bottom) using a Multidrop Combi dispenser. After overnight culture at 37 deg C with 5% CO2, a total of 23 nL of compounds at 5 selected concentrations from the NPC or positive control (2 mM stock of MG132) in DMSO was transferred to each well of the assay plate using a pintool (Kalypsys, San Diego, CA), and the plates were further incubated at 37 deg C with 5% CO2 for 24 hours. After that, the plates were measured on Acumen Explorer (TTP Lab Tech). The fluorescence was detected by 488 nm/Ex and […].
Potency means the concentration at half of the fitted maximal effect.

SMILES	Potency	max response
Nc1ccc2c3c(cccc13)-c1ccccc1-2	2.31 µM (active)	
COc1ccc(-n2cnc3cc(C(=O)N4CCC5(CC4)OCCO5)ccc32)cc1	9.94 µM (active)	
COc1ccc2nc(NC(=O)c3nc(S(=O)(=O)Cc4cccc(C)c4)ncc3Cl)sc2c1		58.8% (inactive)
CCN(CC)c1ccc(N=Cc2c(O)n(CCC3=CCCCC3)c(=O)[nH]c2=O)cc1	23.1 µM (active)	
Cc1c(Cl)cccc1NC(=O)c1oc2ccc(S(=O)(=O)N3CCC4(CC3)OCCO4)cc2c1C	7.31 µM (active)	
O=c1[nH]c(CN2CC=C(c3ccccc3)CC2)nc2scc(-c3ccccc3)c12	8.2 µM (active)	
Cc1cc(N(CCCl)CCCl)ccc1C=Cc1ccncn1	20.6 µM (active)	
ClCCN(CCCl)c1ccc(C=Cc2ccncn2)cc1		-8.89% (inactive)
Cc1cc(/C=C2\C(=O)NC(=O)N(c3ccc(Br)cc3)C2=O)c(C)n1C		8.75% (inactive)
CC(C)c1ccc(N2C(=O)NC(=O)/C(=C/C=C/c3ccco3)C2=O)cc1	14 µM (active)	
CCN(CC)c1ccc(C=C2C(=O)N(C)C(=S)N(C)C2=O)o1	6.27 µM (active)	
Cc1cccc(CN2CCCC(C(=O)c3cccc(OC(C)C)c3)C2)n1 (configuration not stated)		2.93% (inactive)
Cc1cccc(-n2c(/C=C/c3c(C)[nH]c4ccccc34)nc3ccccc3c2=O)c1	18.4 µM (active)	
CN1C(=O)C(=Cc2ccc(N3CCCCC3)o2)C(=O)N(C)C1=S	2.91 µM (active)	
Cc1ccc(CNC(=O)c2ccccc2NC(=O)c2nsc3ccccc23)cc1	23.1 µM (active)	
CN1C(=O)/C(=C/c2ccc(N3CCCCCC3)o2)C(=O)NC1=S	15.8 µM (active)	
O=Cc1c(C(=O)O)n(Cc2ccc(Cl)cc2)c2ccccc12	3.66 µM (active)	
CCN(CC)c1ccc(N=Cc2c(O)n(Cc3ccccc3)c(=O)[nH]c2=O)cc1	13 µM (active)	
Cc1cccc(-n2c(/C=C/c3ccc([N+](=O)[O-])o3)nc3ccccc3c2=O)c1	5.17 µM (active)	

SMILES	Potency	max response
COc1ccc(-n2c(/C=C/c3ccc(O)c(OC)c3)nc3ccccc3c2=O)cc1	23.1 µM (active)	
CCS(=O)(=O)N1N=C(c2cccc(NS(C)(=O)=O)c2)CC1c1ccccc1 (configuration not stated)	20.6 µM (active)	
Cc1cc(N2CCCC2)ccc1C=C(C#N)C#N	11.6 µM (active)	
Cc1cccc(-n2c(O)c(/C=C/C=Nc3ccccc3)c(=O)[nH]c2=O)c1		59.1% (inactive)
CN1C(=O)C(=Cc2ccc(N3CCOCC3)o2)C(=O)N(C)C1=O	23.1 µM (active)	
CCN(CC)c1ccc2c(cc1=O)[C@@H](NC)CCc1cc(OC)c(OC)c(OC)c1-2	2.5 µM (active)	
CCCCn1c(O)c(C(=O)/C=C/c2c[nH]c3ccccc23)c(=O)[nH]c1=O	4.44 µM (active)	
COc1cc(C2C(C#N)=C(N)Oc3cc(O)ccc32)cc(OC)c1OC (configuration not stated)	1.77 µM (active)	
CN1/C(=C\C=C2C(=O)NC(=O)NC2=O)C(C)(C)c2ccccc21	2.91 µM (active)	
COc1ccc(-c2ccc(OC)c(OC)c2OC)cc1	3.96 µM (active)	
CN1CCN(c2ccc(/C=C3\C(=O)NC(=S)N(c4cccc(Br)c4)C3=O)o2)CC1	16.4 µM (active)	
Cc1ccccc1-n1c(/C=C/c2ccc(N(C)C)cc2)nc2ccccc2c1=O	1.46 µM (active)	
O=C1NC(=O)N(c2ccc3c(c2)OCO3)C(=O)/C1=C/c1ccc(N2CCCCC2)o1	23.1 µM (active)	
CC(=O)Nc1cccc(-c2ccnc3c2CC(C(=O)NCc2ccco2)O3)c1 (configuration not stated)	6.27 µM (active)	
CC(=O)O[C@@]12CO[C@@H]1C[C@H](OC1OCC(O)C(O)C1O)[C@@]1(C)C(=O)[C@H](O)C3=C(C)[C@@H](OC(=O)[C@H](O)[C@@H](NC(=O)c4ccccc4)c4ccccc4)C[C@@](O)([C@@H](OC(=O)c4ccccc4)C12)C3(C)C (some centres not stated)	1.25 µM (active)	
CCN(CC)c1ccc(/C=C2\C(=O)NC(=S)N(C)C2=O)o1	14 µM (active)	
CC1=CC(=Cc2sc3ccccc3[n+]2C)C=C(C)O1	20.6 µM (active)	
Cc1ccccc1-n1c(O)c(/C=C/C=Nc2ccccc2)c(=O)[nH]c1=O		55.1% (inactive)
CCN(CC)c1ccc(/C=C2\C(=O)NC(=S)N(c3ccc(OC)cc3OC)C2=O)o1	18.4 µM (active)	

SMILES	Potency	max response
O=C(Cc1ccccc1)c1ccccn1	12.5 µM (active)	
CN(C)c1ccc(C(=O)c2ccc(N(C)C)cc2)cc1	1.58 µM (active)	
O=C1NC(=O)N(c2ccc3c(c2)OCO3)C(=O)/C1=C\c1ccc(N2CCCCC2)o1	20.6 µM (active)	
O=C1NC(=S)SC1=Cc1ccc(N(CCCl)CCCl)cc1	15.8 µM (active)	
CN1C(=O)C(=Cc2ccc(N3CCOCC3)o2)C(=O)N(C)C1=S	20.6 µM (active)	
Cc1nn(Cc2ccccc2)c(C)c1C(=O)OCC(=O)Nc1ccccc1SCC#N	15.8 µM (active)	
NC(=Nc1ccccc1)NN=Cc1c[nH]c2ccccc12	2.23 µM (active)	
CN1C(=O)/C(=C\c2ccc(N3CCCCC3)o2)C(=O)NC1=S	17.7 µM (active)	
O=c1c2ccccc2nc(/C=C/c2ccc([N+](=O)[O-])o2)n1-c1ccc(O)cc1	8.86 µM (active)	
CC(C)c1ccc(N2C(=O)NC(=O)/C(=C\C=C\c3ccco3)C2=O)cc1	14 µM (active)	
CCCCNC(=O)/C(C#N)=c1\s/c(=C\c2ccccc2OC(F)F)c(=O)n1CCCOC	18.4 µM (active)	
O=c1nc(/C=C/c2ccc(Cl)cc2Cl)cc(C(F)(F)F)[nH]1	17.7 µM (active)	
CCN1C(=O)/C(=C/c2ccc(N(CC)CC)cc2OC)C(=O)NC1=S	18.4 µM (active)	
COc1cc2c(cc1O)[C@@H]1Cc3ccc(OC)c(O)c3CN1CC2	12.5 µM (active)	
COc1cccc(C2=CC(c3cc(Br)ccc3F)n3nnnc3N2)c1 (configuration not stated)	1.84 µM (active)	
CC(=O)OC1C2(CC3N4C(=O)C5(CO)SSC4(CC31O)C(=O)N5C)OC(C)C(C)(C)C2=O (configuration not stated)	12.5 µM (active)	
C=C1C(=O)OC2C1CCC(C)C1(O)C=CC(=O)C21C (configuration not stated)	8.86 µM (active)	
N#CC1=C(N)Oc2c(c(=O)sc3ccccc23)C1c1cccnc1 (configuration not stated)	5.59 µM (active)	
C=CCn1c(O)c(C(C)=Nc2ccc(N(CC)CC)cc2)c(=O)[nH]c1=O	9.94 µM (active)	
